# Measured values as given in the supplement of paper PMC6853941.
# A number with no mark means an inactive call.
# System: MCF10A
# Experiment: perturbation Mahalanobis distance of morphological profile vs DMSO controls (Mahalanobis distance (SD units)); higher = stronger morphological change, active = 7 or more
# Settings: 72 h
# Description: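 MCF10A cells were seeded onto drugs dispensed acoustically into 384-well plates, using one dose per drug chosen from its human peak plasma concentration, and incubated for 72 h at 37 °C. Cells were stained for DNA, tubulin and mitochondria and imaged; 78 CellProfiler features were extracted, plate-normalised and compared with DMSO wells.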
# [1] = screen batch: Batch1_Mahalanobis_Distance
# [2] = screen batch: Batch2_Mahalanobis_Distance
SMILES,perturbation Mahalanobis distance [1],perturbation Mahalanobis distance [2]
CC(=O)O[C@H]1C[C@@H]2CC[C@@H]3[C@H](CC[C@@]4(C)[C@H]3C[C@H]([N+]3(C)CCCCC3)[C@@H]4OC(C)=O)[C@@]2(C)C[C@@H]1N1CCCCC1 [Vecuronium Bromide] (3.3 µM),3.8,2.49
COc1cc2nc(N3CCN(C(=O)C4CCCO4)CC3)nc(N)c2cc1OC (stereo unspecified) [Terazosin] (1 µM),2.35,2.82
N[C@@H]1CONC1=O [D-Cycloserine] (98 µM),7.56 (active),9.13 (active)
